Platelet DG rel – inhibitors of platelet dense granule secretion, primary screen, cell-based, MLPCN, human platelets. human platelet-rich plasma, SFLLRN dense granule ATP release, luminescence. inhibition, %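 (compounds screened at 7.5 µM in platelet-rich plasma)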. 0.22% of 300,000 active. AID 1663, 2009;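 active = mean replicate score, as percent of positive control, at or above 50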
CHT block – inhibitors of human choline transporter CHT. B-score at 10 µM. CHT-expressing cells, membrane potential dye, choline response; stronger effect = lower value. AID 488975, 2010. 0.86% of 310,000 active;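 active = B-score over 3 SD under the library average, and starting fluorescence ratio not unusually high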;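 also: choline stimulus applied at its EC90 after an EC20 pre-addition; B-score computed on integrated fluorescence ratio after choline addition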
HIF act – HIF pathway transcriptional activators, primary screen, cell-based, U2OS HRE-luciferase, luminescence | U2OS HRE-luciferase reporter; normalized: DMSO 0%, desferrioxamine 100% | activation, % at 7.5 µM (by protocol) | 0.32% of 300,000 active | AID 1910, 2009;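 active = mean activation of at least 10% of the iron chelator positive control signal, with at least half of replicates also reaching 10%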
AI-2 QS mod – Vibrio harveyi AI-2 quorum sensing modulators, primary screen, JMH597 strain, luminescence/OD600 ratio; Vibrio harveyi JMH597 AI-2 luminescence/OD600 ratio, 9 h; stronger effect = lower value; strain lacks LuxN and CqsS sensors; 0 = neutral-control median; activity change, % at 7.5 µM; 0.4% of 300,000 active; in the data active = activity change below about -75%, passing the limit was not always enough;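 also: luminescence divided by OD600 gain over 9 h not by final OD600 alone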
CHT allo act – CHT positive allosteric modulators, primary screen, cell-based, membrane potential dye, choline EC20 | 0.49% of 310,000 active | CHT-expressing cells; stronger effect = higher value; LV-AA mutant CHT in HEK293 cells | High affinity choline transporter 1 (Homo sapiens), Q9GZV3 | B-score at 10 µM;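 active = initial fluorescence not abnormally high and integrated response B-score, plate-corrected, over 3 SD above library mean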
VLA-4 inh – inhibition in human VLA-4 binding assay, primary screen, VLA-4 allosteric modulator project, MLPCN library, flow cytometry, VLA-4 expressing cells | AID 2557, 2010 | 0.2% of 330,000 active | inhibition, % (about 7 µM as worked out from the volumes in the protocol) | Integrin alpha-4 (Homo sapiens), P13612 | ligand binding flow cytometry; in the data active = inhibition above about 50%
The depositor's hits bear a star; i = inactive; ? = inconclusive; . = not tested or not shown. Most compounds without a hit are left out; they make up all but 2.2% or so of the library.

SMILES	Platelet DG rel	CHT block	HIF act	AI-2 QS mod	CHT allo act	VLA-4 inh
CCc1ccc(-c2ccc(SCc3ccccn3)nn2)cc1	-15	i	3	11	i	0
Cc1ccc2c(=O)n3c(nc2c1)C(Cc1ccccc1)NC(=O)c1ccc(Cl)cc1-3 (centres undefined)	.	.	.	.	.	-1
COc1ccccc1CN=Cc1[nH]c2ccc(Br)c(Cl)c2c1O	-1	i	-1	27	i	-61
Cc1ccc(C(=O)NC2CC3CCCC(C2)N3C(=S)NCc2ccco2)cc1 (centres undefined)	1	i	0	29	i	5
O=C(CSc1nc2ncc(Cl)cc2[nH]1)NCC(=O)Nc1ccc(F)c(F)c1F	-4	i	0	58	i	5
COc1ccc(C2/C=C\CN(C(=O)C3CCCC3)[C@H](Cc3ccccc3)C(=O)N2Cc2ccc(F)cc2)cc1 (some centres undefined)	0	i	0	13	i	-2
Cc1cc(C)nc(-n2nc(C)cc2Nc2ccccc2)n1	5	-5.2*	0	26	i	-8
Oc1cccc(C(Nc2nccs2)c2ccc3cccnc3c2O)c1 (centres undefined)	3	i	35*	-85*	i	0
CCOC(=O)N1CCC(NC(=O)CN2C(=O)CSc3nc(C)cc(C)c32)CC1	26	i	.	3	i	9
C/C(CC(=O)Nc1ccc2c(c1)OCCO2)=N\NC(=O)COc1ccc(Cl)c(C)c1	17	i	0	4	i	2
O=C(CCl)Nc1ccccc1C(=O)Nc1ccc2c(c1)OCO2	55*	i	1	3	i	4
CCOC(=O)Cc1ccc2sc(-c3ccccc3)nc2c1	55*	i	0	12	i	9
O=C(N/N=C(\c1ccccc1)c1ccccn1)c1cccc([N+](=O)[O-])c1	0	i	131*	20	i	35
CCOC(=O)C1CCCN(C(=O)c2ccc3oc(CCc4ccccc4)nc3c2)C1 (centres undefined)	-8	i	63*	13	i	2
Cn1cccc1C(=O)OCC(=O)c1cc2ccccc2o1	0	i	3	?	i	-2
CCn1nc(Cc2cccc3ccccc23)c(C#N)c1N	2	i	1	21	i	39
N#C/C(=C\c1ccc(/C=C(/C#N)c2nn(CCO)c(N)c2C#N)cc1)c1nn(CCO)c(N)c1C#N	-51	i	155*	17	i	4
CCCS(=O)(=O)N1CCC(C(=O)NCCC(C)C)CC1	-1	i	-1	20	i	7
CCCCn1c(=O)c(F)cn(Cc2ccc(OC)c([N+](=O)[O-])c2)c1=O	-1	i	-16	21	i	5
O=C1c2cccnc2-c2ncccc21	-2	i	-1	10	i	-16
COc1ccc(CN2CCN(Cc3ccccc3F)CC2)cc1OC	6	i	4	17	i	7
Oc1[nH]c2ccc(Br)cc2c1N=NC(=S)N1CCOCC1	3	i	161*	-47	i	28
Cc1ccc(-c2nc(N/N=C/c3ccncc3)c3ccccc3n2)cc1	109*	i	.	21	i	20
O=C(/C=C/c1ccccc1)NCCC1=CCCCC1	-1	i	3	-86*	i	11
O=S(=O)(Nc1nc2ccccc2nc1Nc1ccc2c(c1)OCCO2)c1cccs1	0	-7.7*	0	-11	i	-28
COc1ccc(CC(=O)OCC(=O)Nc2cccc(Br)c2)cc1	-7	i	0	-76*	i	9
O=C(Cn1cncn1)N/N=C/c1cc([N+](=O)[O-])ccc1O	16	i	0	25	i	-7

Assay outcomes deposited in PubChem BioAssay by several laboratories.
